High-throughput results: PubChem, National Center for Advancing Translational Sciences (NCATS)
SARS PLpro yeast – blocks SARS-CoV papain-like protease in a yeast assay; 330,000 compounds, 0.19% hits; Potency, µM (doses to about 32.9 µM), for the others: at the top dose activity, positive = growth rescue, most hits filed as activators; S. cerevisiae expressing SARS-CoV PLpro, growth rescue; calls by dose curve; note: potency is the fitted concentration of half-maximal effect; 0% is about no effect; nearly all actives have a fitted effect of over 55% in size
FMDV inh – antivirals against foot and mouth disease virus. Potency, µM (top dose mostly 57.9 µM), for the others: at the highest dose activity change, negative = inhibition, usual class: inhibitors. 410,000 compounds, 1.2% hits. FMDV antiviral cell-based qHTS; calls by dose curve; tested in HEK293T cells; note: read-out not given here; potency is the fitted concentration of half-maximal effect; % is set by controls: 0 for no effect and ±100 for the full control effect; nearly all actives have a fitted effect of over 45% in size
LASV entry inh – inhibitors of Lassa virus binding or cell entry | Potency, µM (doses to about 37.9 µM), without a hit: at the highest dose activity change, negative = inhibition, most hits filed as inhibitors | 300,000 compounds, 1.2% hits | Lassa virus pseudotype entry inhibition, cell reporter; calls by dose curve; tested in HEK293 cells; note: potency is the fitted concentration of half-maximal effect; % is set by controls: 0 for no effect and ±100 for the full control effect; nearly all actives have a fitted effect of over 50% in size
HCV inh – HCV inhibition; Huh7.5.1 HCVcc-Cre infection, luciferase reporter, 44 h; Potency, µM (titrated, usually from 41.8 µM), without a hit: at the highest dose activity change, negative = inhibition, hits mostly inhibitors; 340,000 compounds, 3.4% hits; AID 651820; active = well fitted inhibition curve with a large enough effect; inconclusive = small, poorly fitted or top-dose-only effect, or another doubt; inactive = no such curve, though single readings can be large or run the other way; note: potency is the fitted concentration of half-maximal effect; % is set by controls: 0 for no effect and ±100 for the full control effect
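Reporter virus HCVcc-Cre (~0.5 moi) infects cells exposed to compound; seeding density 1,000 cells/well with 4 h settling beforehand. Luminescence, 15 sec read, taken 44 h post-infection following a 15 min RT substrate incubation.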
HCMV antiviral – human cytomegalovirus inhibition. HFF cells, HCMV-luciferase reporter, 72 h; active compounds read low. activity change, negative = inhibition, % at 57.5 µM. 410,000 compounds, 4.5% hits. AID 1259415; in the data active = activity change below about -60%; inconclusive = no clear call, values can overlap the other calls; inactive = above about -39%; note: % is set by controls: 0 for no effect and ±100 for the full control effect
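Inhibition of viral replication was scored as loss of reporter luminescence in HFFs infected with HCMV-luciferase (MOI 1 PFU/cell) for 72 h; compounds tested at 2 doses, normalized to buffer and Salinomycin controls.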
Marburg entry inh – Marburg virus entry inhibition; Marburg virus pseudotyped entry inhibition, cell reporter; Potency, µM (highest dose often 37.8 µM), for the others: at the highest dose activity change, negative = inhibition, most hits filed as inhibitors; 300,000 compounds, 1.8% hits; AID 540276; calls by dose curve; tested in HEK293 cells; note: potency is the fitted concentration of half-maximal effect; % is set by controls: 0 for no effect and ±100 for the full control effect
Numbers without * were called inactive; ? = inconclusive; · = no result shown; [ ] = another dose, or the depositor's remark. Rows were chosen to be rich in hits. Some 8% of all compounds tested hit in one or more screens of this group.

SMILES	SARS PLpro yeast	FMDV inh	LASV entry inh	HCV inh	HCMV antiviral	Marburg entry inh
COc1ccccc1C(=O)NCCSc1c(C)[nH]c2ccccc12	·	?	-9%[46.1 µM]	·	-39	-30%[46.1 µM]
CC(C)c1ccc(Nc2ncnc3c2nc2n3CCCC2)cc1	·	-5%	?	·	-19	·
COc1ccc(/C=C/c2c([N+](=O)[O-])c(=O)n(C)c(=O)n2C)cc1	0%	-1%	·	2%	10	-7%[46.1 µM]
COc1cc2c(cc1OC)C(c1cc3ccccc3oc1=O)=NC(C)(C)C2	-1%	-12%	-7%	?	-98*	-3%
Cc1nn(-c2ccccn2)c2nc(-c3cccs3)cc(C(=O)NCc3ccco3)c12	3%	0%	0%	35µM*	-37	-23%
COCCN(C(=O)CCC(=O)Nc1nccs1)C(C(=O)NC(C)(C)C)c1ccc(F)cc1 (stereo unspecified)	-3%	-3%	14%	16%	9	1%[46.1 µM]
COc1ccc2c(c1)CCc1c(C(=O)Nc3c(C)nn(Cc4ccccc4C)c3C)noc1-2	·	?	?	·	-66*	?
CC(C)c1ccc(/C=C2\SC(=S)N(CCC(=O)NCCCn3ccnc3)C2=O)cc1	·	2%	?	?	-97*	?
CCOc1ccc(NC(=O)C2CCCN(c3c(CC)c(C)nc4ncnn34)C2)cc1 (stereo unspecified)	-3%	?	·	13µM*	31	-21%[46.1 µM]
CC1(C(=O)NCCc2c[nH]c3ccccc23)CCN1CC1CCCCC1 (stereo unspecified)	·	-22%	·	·	-64*	·
CC(=O)N1c2ccc(S(=O)(=O)N3CCC(C(=O)Nc4ccccn4)CC3)cc2CC1C (stereo unspecified)	2%	-28%	·	?	?	·
COc1ccc(OC)c(CCNc2nc3cnc(-c4ccccc4Oc4ccccc4)cc3n2C)c1	·	·	·	·	-15	·
COc1nc(N=C(N)N)nc2ccc(C)cc12	-4%	·	·	?	-102*	-6%
COCCCN1C(=O)c2ccc(C(=O)Nc3ccc(C)cc3C)cc2C1=O	0%	14%	·	-1%	-92*	·
CCNc1nc(NC(C)C)nc(N(C#N)[C@@H](C)C(=O)N(C)C)n1	·	·	·	·	·	6%
CCOc1ccc(-n2c(C)cc(/C=N\NC(=O)CC(=O)NC3CCCCC3)c2C)cc1	-8%	-29%	?	-11%	-81*	?
CCCCS(=O)(=O)N1CCN(S(=O)(=O)c2ccc(Cl)s2)CC1	-4%	-16%	·	-5%	24	·
Cc1ccc(C)c(-n2sc3ccc(F)cc3c2=O)c1	2%	?	·	?	-87*	·
Fc1ccc(-c2cc(C(F)(F)F)nc(-n3cc(Cl)cn3)n2)cc1	5%	0%	·	?	?	·
COC(=O)c1c(NC(=O)c2c(OC)cccc2OC)sc2c1CCCC2	·	-15%	25%[46.1 µM]	·	-31	·
O=C(C[C@H]1C[C@H](C(=O)N2CCCCC2)[C@@]2(CCc3ccccc3)c3[nH]c4ccc(Cl)cc4c3CCN2C1=O)NCCc1ccccn1	-2%	?	·	0%	·	·
COc1ccc(C=CC(=O)c2ccc3cc(OC)c(OC)cc3c2)cc1OC	·	?	·	·	183	·
CCC(CC)C(=O)Nc1cccc(C(=O)Nc2ccc(S(=O)(=O)Nc3ccc(C)cc3)cc2)c1	7%	?	?	16µM*	-97*	?
Cc1nc2c3ccccc3nc(SCC(=O)c3ccc(Cl)cc3)n2n1	8%	?	-10%	25µM*	-40	-26%
COc1ccccc1-c1coc2cc(O)ccc2c1=O	·	10%	·	·	·	·
SMILES	SARS PLpro yeast	FMDV inh	LASV entry inh	HCV inh	HCMV antiviral	Marburg entry inh
COc1c(F)c(F)c(C(=O)Nc2ccc(N3CCN(C(C)=O)CC3)c(Cl)c2)c(F)c1F	2%	?	-17%	?	-83*	?
CC(=O)Oc1ccc(-c2csc(Nc3ccc(Cl)cn3)n2)cc1	?	23%	·	11µM*	-8	·
COc1ccc(Cl)cc1NC(=O)CN(C)C(=O)C1COc2ccccc2O1 (stereo unspecified)	-3%	-2%	-5%	?	-28	-12%
NC(=O)c1ccc(=O)n(C2OC(CO)C(O)C2O)c1 (stereo unspecified)	·	-3%	22%[46.1 µM]	31%	73	15%
COc1ccc(S(=O)(=O)Nc2ccccc2OC)cc1C	5%	·	-15%	11%	11	-20%
CC(=O)Nc1cc(-c2ccoc2)cn2c(-c3ccccc3)cnc12	·	-10%	·	·	53	·
CCCc1cc(C(N)=O)c(NC(=O)c2cc(C)on2)s1	-5%	11%	3%	?	15	-1%
Cc1ccccc1-n1ncc2c(SCC(=O)N3c4ccccc4CC3C)ncnc21 (stereo unspecified)	-11%	·	-30%	?	-67*	?
CCC(=O)N1CCC1(C)C(=O)Nc1cccc2cccnc12 (stereo unspecified)	·	-9%	·	·	40	·
Cc1ccc(Cl)cc1NC(=O)C1CCN(S(=O)(=O)c2cccc3nonc23)CC1	·	0%	11%[46.1 µM]	·	-28	29%[46.1 µM]
COCc1cccc(-c2cccc3c2COCC(=O)N3Cc2ccccc2)c1	·	·	·	·	-5	·
Cc1ccc(N2C(=O)NC(=O)/C(=C/c3cnc(-c4ccccc4)nc3)C2=O)cc1C	13µM*	-11%	17%	5%	57	14%
CCN(C(=O)c1ccco1)c1nc(-c2ccc(OC)cc2)cs1	-6%	58%	·	22µM*	92	·
Cc1cc(C)cc(N(C(=O)CCC(=O)Nc2cc(C)on2)C(C(=O)NC2CCCC2)c2ccco2)c1 (stereo unspecified)	-1%	-23%	?	?	-37	11µM*
CC1CCC(C(C)C)C(OC(=O)C[n+]2cc(-c3ccc(Cl)cc3)n3c2CCCCC3)C1 (stereo unspecified)	2%	?	?	-17%	-97*	?
NNC(=O)c1cccc(Cn2cc(Br)c([N+](=O)[O-])n2)c1	2%	-12%	·	3%	-12	·
COc1ccc(-c2cc3cc(OC)c(OC)cc3c(C)n2)cc1	-2%	30%	-2%	14µM*	14	-16%[46.1 µM]
COc1cc(-c2noc(-c3cc(C(C)C)[nH]n3)n2)cc(OC)c1OC	·	-16%	-2%[46.1 µM]	·	-16	·
CC(C)Oc1nc(-c2ccccc2O)nc2ccccc12	-1%	36%	8%	13µM*	-17	7%
CCCSc1ncc(Cl)c(C(=O)Nc2nc3ccc(OCC)cc3s2)n1	·	47%	18%[46.1 µM]	·	-10	2%[46.1 µM]
COc1cccc(NC(=O)N2CCc3nc(NCc4cccc(Oc5ccccc5)c4)ncc3C2)c1	·	-62%	·	·	?	·
COc1ccccc1N1CC(C(=O)Nc2ccccc2N2CCCC2)CC1=O (stereo unspecified)	-6%	-3%	9%	?	-21	6%[46.1 µM]
